Consider 40 compounds from PubChem BioAssay (NCI).

The panel holds about 83,000 compounds, 20% with a hit somewhere; the sample as a whole holds those more often.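 Activity criterion: percent growth below 10, measured after cells in 96-well plates were exposed to a single compound concentration for 48 hours.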 Values without a mark were called inactive. The source made the active and inactive calls.

For the assay, the system named is MDA-MB-468 breast. In words: NCI-60 one-dose screen, 48 h (100 = growth as untreated, 0 = no growth, -100 = all killed). As to conditions: 10 µM unless noted.
With `Cc1cc(C(NC(=O)CCCCCNc2cccc3c2C(=O)N(C2CCC(=O)NC2=O)C3=O)c2ccc3c(c2)OC(F)(F)O3)c(O)c2ncccc12` (stereo not given), the growth was 69%.

In the case of `O=C(/C=C/c1cccnc1)/C=C/c1cccnc1`, the growth is -64.1% (active).

For `COc1cccc(/C=N/N=C(N)N)c1`, the growth is 90%.

Take `COc1cccc(/C=C2\C=C(c3ccccc3)N(Cc3ccccc3)C2=O)c1`: the growth is 45.3%.

As to `CCOC(=O)C(CC)n1c(=O)c2cc(OC)c(OC)cc2c2cnc3[nH]ccc3c21` (stereo not given), the growth was 84.2%.

Regarding `COc1ccc2nc(SCC(=O)Nc3ccccc3C)[nH]c2c1`, the growth was 98%.

On to `O=C(Nc1ccc(Cl)cc1F)c1cc(Cl)ccc1O`, for which the growth was -20.2% (active).

Take `N#Cc1c(-c2ccccc2)nc2c(c(-c3ccccc3)nn2-c2ccccc2)c1-c1ccc(O)cc1`: the growth is 38.3%.

On to `NC1[C@H](c2c[nH]c3ccccc23)c2c([nH]c3ccccc23)[C@H]1c1c[nH]c2ccccc12` (stereo not given in full), for which the growth is 106%.

As to `CN1CCc2c(sc3ncnc(N/N=C/c4ccc(Cl)c(Cl)c4)c23)C1`, the growth is -26.6% (active).

For the compound `c1cnc2n[nH]c(Nc3ncnc4c3sc3ncccc34)c2c1`, the growth is 96.5%.

In the case of `COc1ccc(-c2nc3ccc(-c4nnc(SCC(=O)Nc5ccc(C(C)=O)cc5)o4)cc3[nH]2)cc1`, the growth is 109%.

As for `COc1cc(/C=C/c2cc(/C=C/c3ccc(O)c(OC)c3)n(C(=O)c3ccc(Cl)cc3)n2)ccc1O`, the growth was 1.45% (active).

Regarding `OCCNc1nc(Nc2ccc(Cl)c(Cl)c2)nc2ccccc12`, the growth is -10.6% (active).

As to `COC(=O)[C@]12CC[C@@H](C)[C@H](C)[C@@H]1C1=CC[C@@H]3[C@@]4(C)C/C(=N\O)[C@H](O)[C@@]5(C)COC(=C45)C[C@@]3(C)[C@]1(C)CC2`, the growth was -71.7% (active).

On to `Cc1ccc(NC(=O)c2ccc(CN3CCOCC3)c(C(F)(F)F)c2)cc1Oc1ccc(-c2[nH]nc3ncnc(N)c23)cc1`, for which the growth was 96.8%.

On to `COCCc1ccc(OCC(O)CNC(C)C)cc1` (stereo not given), for which the growth is 113%.

Regarding `CCOC(=O)N/N=C\C(C)=N\NC(=O)OCC`, the growth was 114%.

For `O=C(O)CN1C(=O)CCC1=O`, the growth is 108%.

Consider `CCCCCCCn1cc2c(N[C@H](C)c3ccccc3)ncnc2n1`, for which the growth was 119%.

Turning to `CCCCCCCCN(CCCCCCCC)CC(O)c1ccc(Cl)c(C)c1Cl` (stereo not given), the growth was 105%.

On to `Cc1ccc(NC(=O)Nc2nc3ccccc3s2)cc1NC(=O)Nc1nc2ccccc2s1`, for which the growth is 96%.

In the case of `C=C1C(=O)O[C@H]2[C@H]1CC/C(COC(=O)NCc1ccc(Cn3c(=O)sn(CCCCC)c3=O)cc1)=C\CC[C@@]1(C)O[C@@H]21`, the growth was 3.66% (active).

In the case of `Nc1nc2c(c3ncccc13)C(c1cccc(Cl)c1)Cc1ncccc1-2` (stereo not given), the growth was 26.6%.

Regarding `N=C(N)/N=C(\CCc1nc2ccccc2[nH]1)c1nc2ccccc2[nH]1`, the growth was 109%.

For `COc1ccc(/C=C/C(=O)c2ccc(NC(=O)CSc3nnc(-c4ccc(OC)c(OC)c4)n3-c3ccccc3)cc2)cc1`, the growth was 60.2%.

For `Cc1c(C(N)=O)sc2c1C(=O)N(Cc1ccccc1)C1=NN=C(c3ccc(Cl)cc3)CN12`, the growth was 60.1%.

As for `CCOCc1nc2ccccc2c(=O)[nH]1`, the growth is 98.7%.

For the compound `N#Cc1cc(-c2ccnc(Nc3ccc(NC(=O)CCl)cc3)n2)ccc1N1CCCC1`, the growth was -45.9% (active).

Consider `COCCCC/C(=N\OCCN)c1ccc(C(F)(F)F)cc1`, for which the growth is 101%.

Turning to `Brc1ccc2[nH]cc(-c3nonc3-c3c[nH]c4ccccc34)c2c1`, the growth is 62.9%.

In the case of `Cc1cc(N2CCCCC2)nc(N(CCNc2ccnc3cc(Cl)ccc23)Cc2ccco2)n1`, the growth was -0.362% (active).

Consider `C=CCCCCCCCCC(=O)[O][Sn]([CH2]CCC)([CH2]CCC)[CH2]CCC`, for which the growth was -85.6% (active).

As for `COc1ccc(COC(=O)CC(C)C)cc1`, the growth is 102%.

For `Nc1c(C(=O)Nc2ccncc2)sc2nc3c(cc12)CCCCC3`, the growth was 54.2%.

As to `Cc1ccc(S(=O)(=O)OC[C@]23CCC(C)(C)C[C@H]2C2=CC[C@@H]4[C@@]5(C)CCCNC(C)(C)[C@@H]5CC[C@@]4(C)[C@]2(C)CC3)cc1`, the growth was -35.1% (active).

On to `Nc1ccc(N=Nc2ccccc2)cc1[N+](=O)[O-]`, for which the growth is -6.35% (active).

Turning to `NC(=S)Nc1ccc2c(c1)Cc1ccccc1-2`, the growth was 69.4%.

As for `COC(=O)c1cc(-c2cccs2)c(C#N)c(N)c1C#N`, the growth is 80.8%.

`Cc1c(NC(=O)CSc2nc3sc4c(c3c(=O)n2-c2ccc(Cl)cc2)CCCC4)c(=O)n(-c2ccccc2)n1C`: the growth was 89.8%.
